Laboratory results taken from PubChem BioAssay (NCATS).
“And” between values parts separate entries of the source, which are not always exact repeats. Equal entries are not always repeated. Records with an inconclusive call do not appear. The source made the active and inactive calls. Unless noted, calls come from the whole dose curve; as a rule, active = well fitted curve in the direction sought with a large enough effect; inconclusive = small, poorly fitted or top-dose-only effect, or another doubt; inactive = no such curve, though single readings can be large; an effect the other way counts as inactive or inconclusive.

Columns and labels:
[1] = biological target: Alpha-galactosidase A (Homo sapiens) (UniProt P06280); assay: Counterscreen for Glucocerebrosidase Inhibitors: qHTS Assay for Human alpha-Galactosidase at pH 4.5 (AID 992); note: 0% is about no effect
Alpha-galactosidase A (Homo sapiens), sequence (P06280 whole entry, looked up): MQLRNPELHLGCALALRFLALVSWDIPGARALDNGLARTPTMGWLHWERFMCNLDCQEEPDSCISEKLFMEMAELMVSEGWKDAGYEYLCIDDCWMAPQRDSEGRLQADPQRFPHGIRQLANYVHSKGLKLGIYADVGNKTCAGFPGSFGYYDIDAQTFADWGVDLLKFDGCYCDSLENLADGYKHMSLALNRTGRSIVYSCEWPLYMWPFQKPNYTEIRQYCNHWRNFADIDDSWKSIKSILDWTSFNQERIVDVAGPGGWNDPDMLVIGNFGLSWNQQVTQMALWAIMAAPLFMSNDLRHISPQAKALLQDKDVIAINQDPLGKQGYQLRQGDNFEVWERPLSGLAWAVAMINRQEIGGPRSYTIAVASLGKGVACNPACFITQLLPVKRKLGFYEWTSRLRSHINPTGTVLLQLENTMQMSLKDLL
Procedure, shortened: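 Read-out is 4-methylumbelliferone fluorescence (365 nm excitation, 440 nm emission) after a pH 10 NaOH/glycine stop. Reactions held 2 nM enzyme and 80 uM substrate at pH 4.5 for 20 min at room temperature.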

[2] = biological target: Alpha-galactosidase (Coffea arabica) (UniProt Q42656); assay: Counterscreen for Glucocerebrosidase Inhibitors: qHTS Assay for Coffee Bean alpha-Galactosidase at pH 5.9 (AID 998);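 note: plate controls were uninhibited enzyme for no effect and no-enzyme basal signal for full effect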
Alpha-galactosidase (Coffea arabica), sequence (Q42656 whole entry, looked up): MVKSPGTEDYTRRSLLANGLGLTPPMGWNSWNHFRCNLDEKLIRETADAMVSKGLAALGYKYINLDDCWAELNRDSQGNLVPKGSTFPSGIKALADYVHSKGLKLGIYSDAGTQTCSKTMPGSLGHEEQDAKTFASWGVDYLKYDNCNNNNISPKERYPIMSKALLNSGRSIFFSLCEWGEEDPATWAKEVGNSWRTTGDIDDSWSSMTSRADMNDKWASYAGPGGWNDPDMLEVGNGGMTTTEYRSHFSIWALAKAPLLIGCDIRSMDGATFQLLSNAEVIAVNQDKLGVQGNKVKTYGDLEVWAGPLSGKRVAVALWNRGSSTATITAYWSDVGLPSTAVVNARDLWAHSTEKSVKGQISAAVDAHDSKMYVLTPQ
Procedure, shortened: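 Green coffee bean enzyme (2 nM final) was incubated with compounds (0.7 nM–77 uM) and 4-methylumbelliferyl alpha-D-galactopyranoside (80 uM) in citrate buffer pH 5.9, 20 min at room temperature. High-pH stop; fluorescence 365/440 nm; AC50 from Hill fits.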

[3] = Validation of Assay for Modulators of Lamin A Splicing (AID 1459; active = well fitted curve in the direction sought with a large enough effect in the signal ratio; the % refers to the signal ratio;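 note: cells exposed to compound for two days before reading; 0% is about no effect; ratio rise marks activators and ratio drop marks inhibitors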)
Procedure, shortened: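 Readout: ratio of GFP (500-530 nm) to RFP (575-640 nm) total object intensity by 488 nm laser-scanning cytometry after 48 hrs. Cells were HeLa S3 clones carrying lamin A-EGFP minigene plus DsRed2 viability reporter; vehicle 0.5% DMSO final.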

[4] = Counterscreen for APE1 Inhibitors: Fluorescent Dye Displacement Validation Assay (AID 1707);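 note: plate controls were ThO with dsDNA and no compound for no effect and ThO without dsDNA for full effect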
Procedure, shortened: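 ThO 250 nM + dsDNA 50 nM (THF abasic site, 5'-TAMRA), Tris-HCl pH7.5/50mM NaCl/2 mM MgCl2/0.01% Tween-20; compounds pin-transferred; ex 480/em 540 nm endpoint. Neutral = no compound; no-DNA ThO wells = negative control.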

[5] = biological target: Endonuclease 4 (Escherichia coli (strain K12)) (UniProt P0A6C1); assay: Counterscreen for APE1 Inhibitors: qHTS Validation Assay for Inhibitors of Endonuclease IV (AID 1708); note: potency is the fitted concentration of half-maximal effect; for activity change, negative = inhibition: % is set by controls: 0 for no effect and ±100 for the full control effect
Procedure, shortened: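 2 nM enzyme was preincubated with compounds for 15 min at room temperature in 50 mM Tris-HCl pH 7.5, 50 mM NaCl, 2 mM MgCl2, 1 mM DTT, 0.01% Tween-20. 50 nM THF-abasic TAMRA/BHQ-2 duplex substrate started the reaction.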

[6] = qHTS for differential inhibitors of proliferation of Plasmodium falciparum line 7G8 (AID 1815);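 note: parasite growth measured after three days of incubation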; note: potency is the fitted concentration of half-maximal effect;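 for activity change, negative = inhibition: plate controls were vehicle wells for no effect and reference inhibitor wells for full effect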
[7] = qHTS for differential inhibitors of proliferation of Plasmodium falciparum line 3D7 (AID 1876); note: potency is the fitted concentration of half-maximal effect
[8] = qHTS for differential inhibitors of proliferation of Plasmodium falciparum line D10 (AID 1877);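 note: parasites grown with compound for 72 h before DNA staining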; note: potency is the fitted concentration of half-maximal effect;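 for activity change, negative = inhibition: plate controls were vehicle wells for no effect and reference inhibitor wells for full effect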
[9] = qHTS for differential inhibitors of proliferation of Plasmodium falciparum line Dd2 (AID 1882); settings: Potency: Plasmodium falciparum Dd2 proliferation inhibition; note: nearly all actives have a fitted effect of over 65% in size; note: potency is the fitted concentration of half-maximal effect;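 for activity change, negative = inhibition: compound exposure of 72 h on infected erythrocytes; plate controls were DMSO vehicle for no effect and 0.29 µM artemisinin for full effect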
Procedure, shortened: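 SYBR Green I DNA fluorescence read-out, ex 485/em 535 nm. Signals were normalized to 0.29 uM artemisinin and DMSO wells, then corrected using vehicle-only plates flanking each stack. Parasite growth ran 72 h in erythrocytes before lysis.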

[10] = qHTS for differential inhibitors of proliferation of Plasmodium falciparum line HB3 (AID 1886); settings: Potency: Plasmodium falciparum HB3 proliferation inhibition;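 note: parasites grown with compound for 72 h before SYBR Green readout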; note: potency is the fitted concentration of half-maximal effect;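 for activity change, negative = inhibition: plate controls were vehicle for no effect and reference inhibitor for full effect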
[11] = biological target: DNA repair nuclease/redox regulator APEX1 (Homo sapiens) (UniProt P27695); assay: qHTS Validation Assay for Inhibitors of the Human Apurinic/apyrimidinic Endonuclease 1 (APE1) (AID 1705; note: potency is the fitted concentration of half-maximal effect;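 for activity change, negative = inhibition: TAMRA fluorescence gain over two minutes as APE1 cuts a quenched THF abasic duplex; % is set by controls: 0 for no effect and ±100 for the full control effect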)
DNA repair nuclease/redox regulator APEX1 (Homo sapiens), sequence (P27695 whole entry, looked up): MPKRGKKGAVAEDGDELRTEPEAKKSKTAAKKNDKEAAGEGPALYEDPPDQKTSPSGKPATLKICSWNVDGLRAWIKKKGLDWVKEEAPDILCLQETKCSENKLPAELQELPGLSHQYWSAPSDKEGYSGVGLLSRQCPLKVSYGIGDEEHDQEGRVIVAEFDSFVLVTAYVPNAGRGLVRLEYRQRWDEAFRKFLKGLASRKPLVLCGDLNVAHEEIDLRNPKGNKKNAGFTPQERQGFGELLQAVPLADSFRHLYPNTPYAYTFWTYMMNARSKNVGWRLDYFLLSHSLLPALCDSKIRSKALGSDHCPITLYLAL
Procedure, shortened: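 Read-out: TAMRA fluorescence (525 nm ex, 598 nm em) from cleavage of a quenched THF abasic-site duplex, 50 nM final; activity taken as intensity change between third and first of three reads 60 s apart.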

[12] = qHTS for differential inhibitors of proliferation of Plasmodium falciparum line GB4 (AID 1816); settings: Potency: Plasmodium falciparum GB4 proliferation inhibition;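 note: parasite growth measured after 72 h incubation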; note: potency is the fitted concentration of half-maximal effect;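 for activity change, negative = inhibition: 0% = vehicle DMSO and -100% = reference inhibitor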
[13] = qHTS for differential inhibitors of proliferation of Plasmodium falciparum line W2 (AID 1883); settings: Potency: Plasmodium falciparum W2 proliferation inhibition;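 note: potency is the fitted concentration of half-maximal effect; parasites grown with compound for 72 h before lysis and staining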
[14] = qHTS Assay for Modulators of Human Peripheral Myelin Protein 22 (PMP22) Expression/Activity (AID 1967; active = well fitted curve in the direction sought with a large enough effect in the signal ratio; the % refers to the signal ratio;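 note: 0% = untreated cells and 100% end not stated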)
Procedure, shortened: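 Mouse MSC80 Schwann line, Pmp22 promoter–CBG68 reporter, EF-alpha–CBR internal control. 24h compound exposure, 37 °C/5% CO2, DMEM + 10% FBS. Readout: corrected green/red luminescence ratio, normalized to untreated cells; concentration-response curves fitted and classified.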

[15] = qHTS Assay for Lipid Storage Modulators (AID 1519; calls by dose curve; for activity change, negative = inhibition: % is set by controls: 0 for no effect and ±100 for the full control effect); settings: Drosophila S3 cells, BODIPY lipid droplet/cell ratio, laser cytometry, cells loaded with oleic acid
Procedure, shortened: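 Cells seeded at 5,000 per well were treated with compounds over a concentration series and loaded with oleic acid (400 uM, as added). Lipid droplet fluorescence (488 nm excitation, 500-530 nm channel) was read by laser-scanning cytometry and normalized to 20 uM Triacsin C.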

[16] = measured here: cell count channel max response
[17] = measured here: lipid channel max response

Q: Which results are given for `COc1ccc2[nH]c3c(c2c1)CCNC3`?
A: outcome [1]: inactive; outcome [2]: inactive; outcome [3]: inactive; Potency [4]: inactive; Potency [5]: inactive; Potency [6]: inactive; Potency [7]: inactive; Potency [8]: inactive; Potency [9]: inactive; Potency [10]: inactive

Q: For `COc1ccc2c(c1)/C(=C/c1cnc[nH]1)C(=O)N2`, which outcome [1] is on record?
A: inactive

Q: And the outcome [2]?
A: inactive

Q: And the Potency [11]?
A: inactive

Q: What about the Potency [6] of the same compound?
A: 7.08 µM (active)

Q: What about the Potency [12] of the same compound?
A: 8.91 µM (active)

Q: And the Potency [7]?
A: 12.6 µM (active)

Q: What about the Potency [8] of the same compound?
A: 14.1 µM (active)

Q: What about the Potency [9] of the same compound?
A: 12.6 µM (active)

Q: And the Potency [13]?
A: 7.08 µM (active)

Q: What about the Potency [10] of the same compound?
A: 12.6 µM (active)

Q: With `C[N+]1(C)CCOC(O)(c2ccc(-c3ccc(C4(O)C[N+](C)(C)CCO4)cc3)cc2)C1` (configuration not stated) as the compound, how does the outcome [3] read?
A: inactive

Q: What about the Potency [4] of the same compound?
A: inactive

Q: What about the Potency [5] of the same compound?
A: inactive

Q: And the Potency [6]?
A: inactive

Q: And the Potency [8]?
A: inactive

Q: And the Potency [9]?
A: inactive

Q: And the outcome [14]?
A: inactive

Q: Which activity change, negative = inhibition ([15]; at 25.7 µM (top of the series)) does the source give for `C[C@@H](Cc1ccccc1)NCCC(c1ccccc1)c1ccccc1` here?
A: -10.7% (inactive)

Q: What about the max response [15, 16] of the same compound?
A: -11.9%

Q: And the max response [15, 17]?
A: -23.1%

Q: With `O=c1ccc2[nH]cc(C3=CCNCC3)c2[nH]1` as the compound, how does the activity change, negative = inhibition ([15]; at 57.5 µM (top of the series)) read?
A: 9.75% (inactive)

Q: What about the max response [15, 16] of the same compound?
A: 9.34%

Q: And the max response [15, 17]?
A: 20.6%

Q: For `C[N+]1(C)C2CCC1CC(OC(=O)c1c[nH]c3ccccc13)C2` (configuration not stated), which Potency [4] is on record?
A: inactive

Q: What about the Potency [5] of the same compound?
A: inactive

Q: And the Potency [6]?
A: 11.2 µM (active)

Q: What about the Potency [12] of the same compound?
A: 12.6 µM (active)

Q: What about the Potency [7] of the same compound?
A: 14.1 µM (active)

Q: What about the Potency [8] of the same compound?
A: 12.6 µM (active)

Q: What about the Potency [9] of the same compound?
A: 12.6 µM (active)

Q: And the Potency [13]?
A: 7.94 µM (active)

Q: What about the Potency [10] of the same compound?
A: 14.1 µM (active)

Q: Which activity change, negative = inhibition ([15]; at 57.5 µM (top of the series)) does the source give for `[N-]=[N+]=CC(=O)OCC(N)C(=O)O` (configuration not stated) here?
A: 10.5% (inactive)

Q: What about the max response [15, 16] of the same compound?
A: 14.1%

Q: And the max response [15, 17]?
A: 29.9%

Q: With `Cc1c2ccncc2c(C)c2c1[nH]c1ccccc12` as the compound, how does the outcome [1] read?
A: inactive

Q: And the outcome [2]?
A: inactive

Q: And the Potency [11]?
A: 3.16 µM (active)

Q: What about the Potency [4] of the same compound?
A: inactive

Q: What about the Potency [5] of the same compound?
A: 2.82 µM (active)

Q: What about the Potency [6] of the same compound?
A: 0.794 µM (active)

Q: What about the Potency [12] of the same compound?
A: 0.398 µM (active)

Q: What about the Potency [7] of the same compound?
A: 0.447 µM (active)

Q: And the Potency [8]?
A: 2 µM (active)

Q: What about the Potency [9] of the same compound?
A: 1.12 µM (active)

Q: And the Potency [13]?
A: 0.708 µM (active)

Q: What about the Potency [10] of the same compound?
A: 1.41 µM (active)

Q: Which results are given for `NC(N)=Nc1ccc2[nH]c3c(c2c1)C[C@@]1(O)[C@H]2Cc4ccc(O)c5c4[C@@]1(CCN2CC1CC1)[C@H]3O5`?
A: activity change, negative = inhibition ([15]; at 57.5 µM (top of the series)): -5.63% (inactive); max response [15, 16]: -1.13%; max response [15, 17]: -6.88%; Potency [11]: inactive; Potency [4]: inactive; Potency [5]: inactive; Potency [6]: inactive; Potency [7]: inactive; Potency [9]: inactive; Potency [10]: inactive

Q: For `NC(=O)c1ccc(OCC(O)CN2CC=C(c3ccc(F)cc3)CC2)cc1` (configuration not stated), which activity change, negative = inhibition ([15]; at 57.5 µM (top of the series)) is on record?
A: -3.69% (inactive)

Q: What about the max response [15, 16] of the same compound?
A: -43.3%

Q: What about the max response [15, 17] of the same compound?
A: -42.5%

Q: What about the Potency [4] of the same compound?
A: inactive

Q: What about the Potency [5] of the same compound?
A: inactive

Q: And the Potency [12]?
A: 10 µM (active)

Q: What about the Potency [7] of the same compound?
A: 11.2 µM (active)

Q: What about the Potency [13] of the same compound?
A: 7.94 µM (active)

Q: Which activity change, negative = inhibition ([15]; at 57.5 µM (top of the series)) does the source give for `NC(Cc1ccc(N(CCCl)CCCl)cc1)C(=O)O` (configuration not stated) here?
A: 5.85% (inactive)

Q: What about the max response [15, 16] of the same compound?
A: 17.5%

Q: What about the max response [15, 17] of the same compound?
A: 28.4%

Q: And the Potency [11]?
A: inactive

Q: And the Potency [4]?
A: inactive

Q: What about the Potency [5] of the same compound?
A: inactive

Q: And the Potency [6]?
A: 10 µM (active)

Q: And the Potency [12]?
A: 11.2 µM (active)

Q: And the Potency [7]?
A: 10 µM (active)

Q: And the Potency [8]?
A: 12.6 µM (active)

Q: And the Potency [13]?
A: 10 µM (active)

Q: What about the Potency [10] of the same compound?
A: 12.6 µM (active)

Q: Which results are given for `CN1CC[C@@]2(C)c3cc(O)ccc3N(C)C12` (some centres not stated)?
A: activity change, negative = inhibition ([15]; at 57.5 µM (top of the series)): 0.587% (inactive); max response [15, 16]: -12.4%; max response [15, 17]: -11.4%; Potency [11]: inactive; Potency [4]: inactive; Potency [5]: inactive; Potency [6]: 12.6 µM (active); Potency [12]: 11.2 µM (active); Potency [7]: 11.2 µM (active); Potency [8]: 14.1 µM (active); Potency [9]: 12.6 µM (active); Potency [13]: 12.6 µM (active); Potency [10]: 8.91 µM (active)

Q: Which results are given for `COc1ccc(OC)c(C(O)C(C)N)c1` (configuration not stated)?
A: activity change, negative = inhibition ([15]; at 57.5 µM (top of the series)): 12.3% (inactive) and -2.22% (inactive); max response [15, 16]: 8.8% and 28.9%; max response [15, 17]: 25.1% and 26.8%; Potency [11]: inactive; Potency [4]: inactive; Potency [5]: inactive; Potency [6]: inactive; Potency [12]: inactive; Potency [7]: inactive; Potency [8]: inactive; Potency [9]: inactive; Potency [10]: inactive
